Screens: PubChem BioAssay, National Center for Advancing Translational Sciences (NCATS)
PI5P4K alpha inh: blocks human PI5P4K alpha kinase activity; 1.2% of 330,000 active; PI5P4Kalpha enzyme, ADP-Glo luminescence, 60 min; hits give low values; AID 652105; max response, %; P48426; active = max response of -50% or lower; inconclusive = between -30% and -50%; inactive = -30% or higher; also: value at the top dose of about 77 µM; % is scaled to controls: 0 for no effect and ±100 for the full control effect
Target sequence (P48426 whole entry, looked up): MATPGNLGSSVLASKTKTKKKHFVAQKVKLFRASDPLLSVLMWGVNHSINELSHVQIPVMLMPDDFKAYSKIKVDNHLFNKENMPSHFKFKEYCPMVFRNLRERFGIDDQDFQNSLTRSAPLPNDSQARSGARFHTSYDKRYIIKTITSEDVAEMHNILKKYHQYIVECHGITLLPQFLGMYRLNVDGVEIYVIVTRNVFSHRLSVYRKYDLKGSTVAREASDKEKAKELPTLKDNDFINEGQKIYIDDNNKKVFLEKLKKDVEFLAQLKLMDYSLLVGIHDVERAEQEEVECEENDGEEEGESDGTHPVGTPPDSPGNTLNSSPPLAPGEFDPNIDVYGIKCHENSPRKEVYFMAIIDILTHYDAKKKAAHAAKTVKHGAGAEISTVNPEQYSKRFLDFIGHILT
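Human PI5P4Kalpha with substrate in 0.038 M HEPES pH 7.4, 0.28 mM EGTA, 0.1% CHAPS, 5% DMSO; reaction started with 5 microM ATP (final), 60 min at room temperature. ADP formed read by ADP-Glo luminescence.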
GCN5L2 inh: blocks human GCN5L2 histone acetyltransferase | GCN5L2 HAT assay, ThioGlo1 CoA-SH fluorescence | AID 504327 | 0.21% of 390,000 active | Q92830 | Potency, µM (series often up to 58.9 µM), for inactives: at the top dose activity change, negative = inhibition, most hits filed as inhibitors; also: potency is read from the fitted curve at half-maximal effect; % is scaled to controls: 0 for no effect and ±100 for the full control effect
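qHTS, 1536-well. 20nM enzyme, pH 7.5 HEPES/EDTA/Tween-20 buffer; 15 min compound preinc., RT. Start: 75uM H3(1-25), 70uM AcCoA, 50uM ThioGlo1. Read Ex340/Em540 at t=0 (autofluorescence flag) and t=20 min.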
JMJD2A Tudor: inhibitors of human JMJD2A Tudor domain. O75164. AlphaScreen JMJD2A-Tudor / H3K4me3 peptide binding. Potency, µM (top dose mostly 114 µM), for the others: at the top dose activity change, negative = inhibition, hits mostly inhibitors. 4.4% of 390,000 active. AID 504339; also: potency is read from the fitted curve at half-maximal effect; % is scaled to controls: 0 for no effect and ±100 for the full control effect; nearly all actives have a fitted effect of over 50% in size
HP1b chromo inh: HP1-beta chromodomain-methylated histone interaction inhibition. P83916. AlphaScreen HP1-beta / biotin-H3K9me3 peptide binding. Potency, µM (titrated, usually from 114 µM), for the others: at the highest dose activity change, negative = inhibition, most hits filed as inhibitors. 0.56% of 390,000 active. AID 540317; also: potency is read from the fitted curve at half-maximal effect; nearly all actives have a fitted effect of over 70% in size
Target sequence (P83916 whole entry, looked up): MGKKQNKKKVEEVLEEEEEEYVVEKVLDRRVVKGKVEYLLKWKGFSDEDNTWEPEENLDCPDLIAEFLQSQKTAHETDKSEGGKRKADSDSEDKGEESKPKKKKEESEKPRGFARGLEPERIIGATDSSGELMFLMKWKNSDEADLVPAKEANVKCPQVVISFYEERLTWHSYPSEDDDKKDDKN
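AlphaScreen: HP1-beta (50 nM) preformed 30 min with biotin-H3(1-18)K9me3 peptide (50 nM) in PBS pH 7.4, 0.01% Tween-20. Compound added for 30 min at RT, then streptavidin donor/nickel chelate acceptor beads (10 ug/mL) for 30 min.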
BAZ2B inh: BAZ2B (human) inhibition; Q9UIF8; AlphaScreen BAZ2B-H3K14Ac peptide displacement; Potency, µM (highest dose often 114 µM), without a hit: at the top dose activity change, negative = inhibition, actives largely listed as inhibitors; 4.4% of 360,000 active; also: potency is read from the fitted curve at half-maximal effect; % is scaled to controls: 0 for no effect and ±100 for the full control effect; nearly all actives have a fitted effect of over 60% in size
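BAZ2B 50 nM plus b-H3(5-23)K14Ac 50 nM, PBS pH 7.4/0.01% Tween-20, 30 min RT; compound added (max 110 uM), 30 min RT; streptavidin donor/Ni-chelate acceptor beads 10 ug/mL final, 20 min dark; AlphaScreen read.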
PLK1 PBD block: inhibitors of human PLK1 polo-box domain binding. Plk1 PBD binding of FITC phosphopeptide, fluorescence polarization. AID 720504. P53350. Potency, µM, for inactives: max response, negative = inhibition, usual class: inhibitors. 2.8% of 360,000 active; also: potency is read from the fitted curve at half-maximal effect; series mostly up to about 57 µM; % is scaled to controls: 0 for no effect and ±100 for the full control effect; nearly all actives have a fitted effect of over 65% in size
Numbers without * were called inactive; ? = inconclusive; . = no result shown; [ ] = another dose, or the depositor's remark. A selection: hits, their analogues and other compounds. The true share with any hit is near 7%. Unless noted, calls follow the shape of the dose curve; as a rule, active = well fitted curve in the direction sought with a large enough effect; inconclusive = small, poorly fitted or top-dose-only effect, or another doubt; inactive = no such curve, though single readings can be large; an effect the other way counts as inactive or inconclusive.

SMILES | PI5P4K alpha inh | GCN5L2 inh | JMJD2A Tudor | HP1b chromo inh | BAZ2B inh | PLK1 PBD block
Cc1ccc(NC(=O)N2CCCC2)cc1Cl | 1 | -24% | 3% | 46% | -16% | ?
O=C(COC(=O)c1ccccn1)Nc1ccccc1Cl | -2 | -2% | 32µM* | -1% | ? | -11%
CC(C)Oc1ccc2ccccc2c1CNC[C@H]1O[C@@H](n2ccc(=O)[nH]c2=O)[C@H](O)[C@@H]1O | 1 | . | . | . | . | 0%
CCCCn1c(N)c(N(CCC(C)C)C(=O)CSc2nc3ccccc3n2C)c(=O)[nH]c1=O | 2 | . | 79µM* | -39% | . | -29%
CNc1cc(-c2ccccc2C(F)(F)F)ncn1 | . | -2% | . | . | . | .
Oc1cccc(/C=N/Nc2cc(N3CCCC3)nc(N3CCCC3)n2)c1 | -25 | 1% | 56µM* | ? | 45µM* | 4%
COCCCNC(=S)N/N=C/c1ccc2c(c1)OCO2 | 3 | -8% | -6% | 42% | -16% | 3%
Cn1c(C(C#N)C2=C(Cl)C(=O)N(c3ccccc3)C2=O)nc2ccccc21 (stereo not drawn) | . | -14% | . | . | 8.9µM* | .
Cn1c(COc2cccc3cccnc23)nnc1SCC(=O)O | -7 | -16% | -30% | ? | -2% | 27µM*
Cc1ccc(Nc2nc(-c3sc(NC(=O)c4ccc([N+](=O)[O-])cc4)nc3C)cs2)cc1 | . | -1% | . | . | 45µM* | .
CN(C(=O)COC(=O)COc1ccc(Cl)cc1Cl)c1c(N)n(Cc2ccccc2)c(=O)[nH]c1=O | -3 | -7% | -3% | 47% | 1% | -2%
CCN(CC)C(=O)CSc1nnc(-c2ccccn2)n1-c1ccc(C)c(C)c1 | -2 | -2% | ? | 50% | 45µM* | 1%
Cc1oc2cc(O)ccc2c(=O)c1-c1ccccc1 | -11 | -10% | -8% | 18%[57 µM] | -14% | -12%
CC1(C)CC(=O)C(C(C2=C(O)CC(C)(C)CC2=O)c2cccs2)C(=O)C1 (stereo not drawn) | ? | 1% | -19% | 21% | 3% | 4.7µM*
Cc1cccc(C)c1Nc1c(-c2ccsc2)nc2ccccn12 | . | 0% | 45µM* | ? | ? | .
COc1ccc(C(C)=O)cc1CC(=O)Nc1cccc(S(=O)(=O)N2CCOCC2)c1 | -11 | 0% | -6% | 32% | 8% | -1%
O=C(CSc1nnc(-c2cccc(S(=O)(=O)N3CCCCC3)c2)o1)NCCC1=CCCCC1 | 4 | 0% | -36%[57.1 µM] | -11% | -7% | 21µM*
Cc1ccccc1OCC(O)Cn1c(SC(C)C)nc2c1c(=O)[nH]c(=O)n2C (stereo not drawn) | . | -11% | ? | -12% | -27% | 30µM*
CCOC(=O)c1cc(-c2ccc(F)cc2)n(CC(=O)NCc2ccc(OC)cc2)c1C | . | 3% | -16% | 23% | 6% | .
N#Cc1ccc(CN2CCN(C(=O)c3cn(Cc4ccccc4)nc3-c3cccnc3)CC2)cc1 | -3 | 1% | -15% | 27% | 1% | -12%
Cn1c(SCC(=O)N2CCN(c3ccccc3)CC2)nnc1-c1ccco1 | . | 1% | -15% | 34% | -26% | -6%
CC(=O)NCCOc1cccc2ccccc12 | . | 0% | -8% | 15% | 9% | -4%
CCNC(=S)Nc1ccc(N2CCCCC2)cc1 | 4 | 2% | -30%[57.1 µM] | ? | 35µM* | ?
O=S(=O)(NCC1(N2CCOCC2)CCCCC1)c1ccc(F)c(F)c1F | -3 | -3% | -10% | 12% | -4% | -1%
O=C(COc1ccc2c(c1)oc(=O)c1ccccc12)NC(Cc1ccc(Cl)cc1)C(=O)O (stereo not drawn) | 5 | -4% | -25% | -6% | 2% | -9%
SMILES | PI5P4K alpha inh | GCN5L2 inh | JMJD2A Tudor | HP1b chromo inh | BAZ2B inh | PLK1 PBD block
CCNc1cccc2c1C(=O)N(C)C2=O | . | -5% | 17% | 52% | 34% | 24µM*
CC1CCCCC1N1CCN(C(=O)c2cccc(F)c2)CC1 (stereo not drawn) | -6 | -1% | 40µM* | ? | ? | -5%
Cc1ccc(SCC(=O)Nc2ccc(C(=O)Nc3ccc(O)cc3)cc2)cc1 | -13 | 0% | -31% | 34% | ? | -13%
CC(C)CCC(CCN1CCOCC1)c1ccc2c(c1)OCO2 (stereo not drawn) | . | 1% | 3.2µM* | -52% | ? | 1%
COc1ccc(C)cc1Nc1n[n+](-c2ccccc2)c(-c2ccc(SC)cc2)s1 | -15 | -5% | ? | -7% | 56µM* | -26%
CCOc1ccc(-c2nn(CC(=O)NC3CCCC3)c3c2cnc2ccc(C)cc23)cc1 | . | 0% | -17% | -9% | -17% | .
COc1cccc(C(=O)NCCS(=O)(=O)NCc2ccccn2)c1 | 4 | 2% | 2.5µM* | -2% | -3% | -8%
Cc1cc(OCc2nnc(SC(C)C(=O)O)n2-c2ccccc2)ccc1Cl (stereo not drawn) | 4 | -1% | ? | 43% | -39% | -18%
NC(=O)CC[C@@H]1NC(=O)[C@H](CO)NC(=O)c2cc([N+](=O)[O-])cc(I)c2NCC[C@@H](C(N)=O)NC(=O)[C@H](Cc2ccc(O)cc2)NC1=O | . | -1% | . | . | 56µM* | .
CCOC(=O)C1=C(Cc2ccc(C)cc2)C(=O)c2ccccc2C1=O | . | -27% | . | . | 22µM* | .
Cc1[nH]c2ccccc2c1Cc1n[nH]c(=S)n1C | -9 | -3% | 6.3µM* | -43% | 2% | -10%
CSc1ccc(CN2CCN(Cc3ccccc3)C(CCO)C2)cc1 (stereo not drawn) | 6 | -5% | -18% | 18% | -13% | 6%
CCn1cc(C(=O)NCCc2ccc(C)cc2)c(=O)c2cc(S(=O)(=O)N3CCC(C)CC3)ccc21 | . | -11% | -13% | 20% | . | .
COc1ccccc1OCC(=O)Nc1cc(S(=O)(=O)N2CCCCC2)ccc1N1CCCCC1 | -9 | -11% | ? | -3% | 79µM* | -5%
Cc1cccc(-n2c(C)cc(/C=C3/C(=N)N4C(c5ccccc5)=CSC4=NC3=O)c2C)c1 | -8 | -3% | -26% | 8% | 2% | -1%
CCN(CC)S(=O)(=O)c1ccc(N2CCOCC2)c(NS(=O)(=O)c2ccc(C(C)C)cc2)c1 | -22 | -3% | 25µM* | ? | 7% | ?
Clc1ccc(Cl)c(OCCCCN2CCCCC2)c1 | 3 | 1% | 32µM* | ? | ? | -1%
COC(=O)c1ccc(OC(=O)CS(=O)c2ccccc2[N+](=O)[O-])cc1 (stereo not drawn) | -2 | -12% | -3% | 32% | -10% | ?
Nc1cc(N)cc(Cc2ccccc2)c1 | ? | . | . | . | . | -7%
